# Assay outcomes as filed in PubChem BioAssay.
# FECH block = inhibitors of human ferrochelatase. 3.3% of 20,000 active. purified FECH, Ni-mesoporphyrin absorbance 550 nm. P22830. AID 1671448. calls only at 10 µM (by protocol);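 active means enzyme reaction rate more than 3 SD below the solvent-only control wells on the same plate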;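 further: lower slope than DMSO wells means FECH inhibition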
# Target sequence (P22830 whole entry, looked up): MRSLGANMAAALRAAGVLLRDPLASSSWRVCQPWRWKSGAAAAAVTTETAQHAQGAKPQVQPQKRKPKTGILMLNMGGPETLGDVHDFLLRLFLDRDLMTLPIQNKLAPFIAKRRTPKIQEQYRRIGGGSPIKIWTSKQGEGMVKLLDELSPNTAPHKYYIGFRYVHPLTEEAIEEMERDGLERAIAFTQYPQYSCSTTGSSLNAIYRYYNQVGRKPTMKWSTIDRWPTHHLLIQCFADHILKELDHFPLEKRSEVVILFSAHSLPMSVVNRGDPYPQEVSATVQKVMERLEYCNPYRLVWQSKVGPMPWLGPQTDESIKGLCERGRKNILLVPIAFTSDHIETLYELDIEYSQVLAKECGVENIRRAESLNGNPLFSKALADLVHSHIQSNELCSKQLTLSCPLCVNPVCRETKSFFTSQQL
# * hit, by the source's call; i = inactive; + = active, no number. The sample as a whole holds a higher share of hits than the screen did.
SMILES,FECH block
CCC(O)Cn1cc(C2=CCN(CC(=O)N3C[C@@H](C)O[C@@H](C)C3)CC2)cn1 (some centres not stated),i
NC(=O)c1ccc(NC(=O)c2cccn(Cc3cccc(Cl)c3)c2=O)cc1,i
CCN(CC)S(=O)(=O)N1CCC2(CCN(C)CC2)C1,i
CC(Cn1cncn1)NCc1noc(-c2ccco2)n1 (configuration not stated),i
O=C1Nc2ccccc2C12CCN(CC1COc3ccccc3O1)CC2 (configuration not stated),i
Cc1cc(C)n(CC(C)NCCc2c[nH]c3c(C)cccc23)n1 (configuration not stated),i
c1ccc2[nH]c(C3NCCc4[nH]cnc43)nc2c1 (configuration not stated),+
Cc1ccccc1CN1CCCN(Cc2ccc(Cl)cc2)S1(=O)=O,i
NC(=O)c1ccccc1NC(=O)c1cccn(Cc2cccc(Cl)c2)c1=O,i
Cc1ccc(CN2CCCN(Cc3ccc(Cl)cc3)S2(=O)=O)cc1,+
